Measurements: the supplement of paper PMC8253809
Where “and” joins values, the source holds several entries; their conditions need not be identical. Equal entries are not always repeated.

What was measured:
Assay in all cases: growth inhibition (% activity, log2 RLU normalised to DMSO / staurosporine); higher = more growth inhibition
Conditions in all cases: 33 µM
[1] = tested on: DIPGX29 (H3.3 K27M diffuse intrinsic pontine glioma line)
In short: (§1)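 The growth-inhibition value comes from CellTiter-Glo luminescence, log2-transformed, normalised per plate to % activity between solvent and positive control wells, and taken as the median over replicates. Treatment of pHGG cell lines and H9-derived neural stem cells with approved drugs was at a single final concentration of about 33 μM, in triplicate, for 7 days at 37 °C, 5% CO2.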

[2] = tested on: DIPGX37 (H3.3 K27M diffuse intrinsic pontine glioma line)
In short: as §1

[3] = tested on: DIPGX7 (H3.3 K27M diffuse intrinsic pontine glioma line)
In short: as §1

[4] = tested on: DIPGX9 (diffuse intrinsic pontine glioma line)
In short: as §1

[5] = tested on: HGGX39 (paediatric high-grade glioma line)
In short: as §1

[6] = tested on: HGGX6 (H3.3 G34R paediatric high-grade glioma line)
In short: as §1

[7] = tested on: HNSC
In short: as §1

[8] = tested on: SUDIPGIV (diffuse intrinsic pontine glioma line)
In short: as §1

[9] = tested on: SUDIPGVI (diffuse intrinsic pontine glioma line)
In short: as §1

[10] = tested on: SUDIPGXIII (diffuse intrinsic pontine glioma line)
In short: as §1

SMILES | growth inhibition [1] | growth inhibition [2] | growth inhibition [3] | growth inhibition [4] | growth inhibition [5] | growth inhibition [6] | growth inhibition [7] | growth inhibition [8] | growth inhibition [9] | growth inhibition [10]
CC1=C(CC(=O)O)c2cc(F)ccc2/C1=C\c1ccc([S+](C)[O-])cc1 (stereo not given) | 1.11% | 1.67% | 0.000497% | 0.866% | 0.763% | 2.31% | -0.224% | 0.82% | 2.02% | 0.292%
CCCCCCOC(=O)NC(=N)c1ccc(NCc2nc3cc(C(=O)N(CCC(=O)OCC)c4ccccn4)ccc3n2C)cc1 | 0.869% | 2.08% | 1.77% | 1.32% | 1.62% | 2.11% | 1.37% | 0.438% | 2.67% | -16.9%
N[C@@H](Cc1ccc(O)c(O)c1)C(=O)O | -0.663% | 0.423% | -0.313% | 0.542% | 2.68% | 1.4% | 0.395% | -0.394% | -1.98% | -0.139%
NC(=O)NO | -5.64% | -0.579% | -2.73% | -1.74% | -1.77% | -4.15% | 2.98% | -2.11% | -4.44% | 1.21%
N#C[C@@H]1C[C@@H]2C[C@@H]2N1C(=O)[C@@H](N)C12CC3CC(CC(O)(C3)C1)C2 | 2.2% | 1.41% | 1.21% | 0.435% | 5.53% | 2.65% | 8.15% | 7.37% | 2.7% | 7.88%
O=C(Oc1ccccc1C(=O)O)c1ccccc1O | -4.53% | -1.4% | 0.584% | -2.94% | -1.64% | -6.45% | 9.98% | -3.17% | -8.34% | -0.246%
COc1cc(Cc2cnc(N)nc2N)cc(OC)c1OC | 1.94% | 3.36% | 1.59% | 1.97% | 3.59% | 2.4% | 0.59% | 2.24% | 2.5% | -1.4%
CC1Cc2ccccc2N1NC(=O)c1ccc(Cl)c(S(N)(=O)=O)c1 (stereo not given) | -2.32% | 0.265% | -1.54% | -0.538% | 0.759% | 0.259% | -4.15% | -2.59% | -1.16% | -1.46%
CCCCCCCCCCCCCCCC(=O)O[C@@H]1[C@@H](O)[C@@H](O)[C@@H]([C@H](NC(=O)[C@@H]2C[C@@H](CCC)CN2C)[C@H](C)Cl)O[C@@H]1SC | 0.38% | -0.882% | 0.64% | -0.0578% | 2.42% | 2.01% | -1.46% | 1.12% | 0.759% | -0.501%
C#C[C@]1(OC(C)=O)CC[C@H]2[C@@H]3CCC4=C[C@@H](OC(C)=O)CC[C@@H]4[C@H]3CC[C@@]21C | 0.289% | 0.452% | -1.67% | 1.3% | -0.196% | 0.0724% | 1.57% | -1.23% | 1.15% | 1.62%
Oc1ccc(/C=C/c2cc(O)cc(O)c2)cc1 | 2.03% | -0.532% | 4.05% | 1.48% | 1.37% | 2.36% | 3.97% | -5.92% | 1.29% | -0.764%
CN(C)/N=N/c1[nH]cnc1C(N)=O | 5.71% | 3.55% | 2.2% | 3.08% | 9.03% | 7.4% | 4.41% | 12.8% | 2.55% | 0.947%
CCOC(=O)CC(=O)N1CCSC1COc1ccccc1OC (stereo not given) | 2.29% | 3.41% | 3.11% | 1.18% | 5.96% | 2.78% | 3.53% | 4.58% | 2.42% | -0.201%
Nc1ccc(C(=O)O)c(O)c1 | 0.612% | 1.18% | 0.982% | 0.745% | 1.12% | 1.72% | -0.259% | 0.343% | -1.22% | -1.06%
NCCCC[C@H](N[C@@H](CCc1ccccc1)C(=O)O)C(=O)N1CCC[C@H]1C(=O)O | -0.869% | -1.25% | -0.813% | -0.846% | -1.12% | 1.27% | -1.56% | -0.401% | -1.38% | -4.08%
CCC(=O)O[C@]1(C(=O)CCl)[C@@H](C)C[C@H]2[C@@H]3CCC4=CC(=O)C=C[C@]4(C)[C@@]3(F)[C@@H](O)C[C@@]21C | 2.76% | 3.09% | 1.96% | 5.92% | 8.62% | 1.59% | 10.2% | 6.72% | 2.14% | 2.24%
CNS(=O)(=O)CCc1ccc2[nH]cc(C3CCN(C)CC3)c2c1 | 0.0879% | 3.2% | 0.944% | 1.8% | 1.37% | -0.244% | 1.62% | 1.09% | 2.79% | -1.47%
COc1ccc(CN(CCN(C)C)c2ccccn2)cc1 | -4.36% | -0.213% | -2.04% | -0.968% | 2.69% | -3.48% | -2.01% | -2.03% | -1.61% | 0.98%
CC(=O)[C@H]1CC[C@H]2[C@@H]3CC=C4C[C@@H](O)CC[C@]4(C)[C@H]3CC[C@]12C | -0.784% | -0.0978% | -1.68% | -0.764% | -1.75% | -0.479% | -2.77% | -1.85% | -0.676% | 0.295%
C=Cc1c(C)c2cc3nc(cc4[nH]c(cc5nc(cc1[nH]2)C(C)=C5CCC(=O)O)c(CCC(=O)OC)c4C)C1(C)C3=CC=C(C(=O)OC)C1C(=O)OC (stereo not given) | 0.0791% | -1.21% | 0.254% | -0.022% | 1.95% | 0.712% | 2.35% | -0.469% | -1.11% | -2.15%
CCCCCOC(=O)Nc1nc(=O)n([C@@H]2O[C@H](C)[C@@H](O)[C@H]2O)cc1F | -0.544% | 1.13% | 0.087% | 0.193% | 1.46% | 0.0555% | -0.694% | -0.463% | 0.998% | 1.54%

SMILES | growth inhibition [1] | growth inhibition [2] | growth inhibition [3] | growth inhibition [4] | growth inhibition [5] | growth inhibition [6] | growth inhibition [7] | growth inhibition [8] | growth inhibition [9] | growth inhibition [10]
COC(=O)Nc1nc2cc(Sc3ccccc3)ccc2[nH]1 | 6.86% | 10.3% | 8.12% | 9.42% | 10.7% | 10.1% | 77% | 10.8% | 4.78% | 3.48%
COC(=O)C1=C(C)NC(C)=C(C(=O)OC2CCCN(Cc3ccccc3)C2)C1c1cccc([N+](=O)[O-])c1 (stereo not given) | 3.05% | 0.403% | 2.15% | 3.22% | 6.94% | -0.555% | 33.4% | 3.22% | -1.31% | 2.1%
CC(=O)O[C@]1(C(C)=O)CC[C@H]2[C@@H]3C[C@H](C)C4=CC(=O)CC[C@]4(C)[C@H]3CC[C@@]21C | -3.25% | 0.463% | -0.594% | -0.287% | -4.12% | -0.715% | 31.3% | -4.85% | -6.53% | 4.79%
[O-]n1ccccc1=S.[O-]n1ccccc1=S.[Zn+2] | 61.5% | 60.4% | 56.6% | 56.4% | 20.2% | 59.7% | 58.4% | 48.4% | 59.2% | 59.7%
CN1CCC(OC(c2ccccc2)c2ccccc2)CC1 | 1.96% | 3.9% | 1.96% | 0.713% | 4.23% | 2.61% | 2.96% | 1.77% | 3.73% | -1.75%
CC(=O)Oc1ccc(C(c2ccc(OC(C)=O)cc2)c2ccccn2)cc1 | 2.78% | 3.71% | 5.33% | 8.29% | 20.8% | 3.52% | 4.99% | 18.7% | 3.8% | 5.98%
COC(=O)[C@H](c1ccccc1Cl)N1CCc2sccc2C1 | -1.33% | -0.314% | -0.551% | -0.762% | -0.681% | -0.144% | -2.08% | -1.84% | 0.653% | 1.29%
N[C@@H]1CCCCN(c2c(F)cc3c(=O)c(C(=O)O)cn(C4CC4)c3c2Cl)C1 | -3.25% | -0.479% | -2% | -1.55% | -1.72% | -3.25% | -0.931% | -3.46% | -2.21% | -0.978%
OC(CNCC(O)C1CCc2cc(F)ccc2O1)C1CCc2cc(F)ccc2O1 (stereo not given) | 4.79% | 3.01% | 2.85% | 4% | 4.24% | 6.9% | 2.72% | 2.21% | -0.86% | 2.62%
NCC[C@H](O)C(=O)N[C@@H]1C[C@H](N)[C@@H](O[C@H]2O[C@H](CN)[C@@H](O)[C@H](O)[C@H]2O)[C@H](O)[C@H]1O[C@H]1O[C@H](CO)[C@@H](O)[C@H](N)[C@H]1O | -1.74% and 1.77% | -1.47% and 4.24% | -2.3% and 3.01% | -2.19% and 1.75% | -0.158% and 4.96% | -2.78% and 2.92% | -1.9% and 2.1% | -1.35% and 2.18% | -1.89% and 2.2% | -0.125% and 0.203%
CCN(CC)CCOC(=O)C(c1ccccc1)c1ccccc1 | 3.33% | 2.41% | 3.35% | 1.46% | 2.96% | 2.47% | 6.35% | 0.181% | 3% | -1.28%
O=C(O)c1cn(C2CC2)c2cc(N3CCNCC3)c(F)cc2c1=O | -1.96% | -2.35% | -2.23% | -1.26% | -1.56% | -1.82% | -1.04% | -1.7% | -2.88% | -1.57%
Cc1cn([C@H]2C[C@H](N=[N+]=[N-])[C@@H](CO)O2)c(=O)[nH]c1=O | 3.15% | 3.86% | 4.01% | 3.46% | 5.5% | 1.53% | 10.3% | 3.31% | 3.71% | -0.807%
C1N2CN3CN1CN(C2)C3 | 1.11% | 3.51% | 1.18% | 2.53% | 3.89% | 2.47% | 0.987% | 1.56% | 1.89% | -0.234%
C=C1c2cccc(O)c2C(O)=C2C(=O)[C@]3(O)C(O)=C(C(N)=O)C(=O)[C@@H](N(C)C)[C@@H]3[C@@H](O)[C@H]12 | -0.484% | 2.83% | -0.0391% | -1.06% | 2.68% | -0.509% | 0.179% | 2.28% | -1.04% | 1.14%
Cc1ccc(NC(=O)c2ccc(CN3CCN(C)CC3)cc2)cc1Nc1nc(-c2cccnc2)cs1 | 8.55% | 4.57% | 8.77% | 6.79% | 15.1% | 9.96% | 9.74% | 7.78% | 9.06% | 2.08%
CC(C)CN(C[C@@H](O)[C@H](Cc1ccccc1)NC(=O)O[C@H]1CCOC1)S(=O)(=O)c1ccc(N)cc1 | -0.715% | -0.112% | -0.0284% | -0.297% | -0.345% | -0.047% | -1.76% | -2.74% | -1.11% | 0.567%
CC(S)C(=O)NCC(=O)O (stereo not given) | 0.154% | -1.2% | -0.0217% | 1.07% | 2.86% | 0.336% | 0.528% | -0.0269% | -0.507% | -0.969%
Cc1ccc(C(=O)Nc2ccc(CN3CCN(C)CC3)c(C(F)(F)F)c2)cc1C#Cc1cnc2cccnn12 | 60.2% | 59.1% | 51.4% | 56.7% | 56.8% | 50% | 62.7% | 18.6% | 6.05% | 22.9%
CCOc1ccccc1OC(c1ccccc1)C1CNCCO1 (stereo not given) | 0.58% | 2.23% | -0.477% | 1.96% | 0.0675% | 0.362% | -1.38% | -0.307% | -0.0566% | 0.138%
O=C([O-])[C@H](O)[C@@H](O)[C@H](O)[C@H](O)CO.[Na+] | 0.856% | 4.24% | 2.56% | 1.18% | 1.7% | 0.0619% | 3.09% | 1.5% | 2.94% | -0.611%
